The list is not random: actives were taken first. Their share in the collection is about 3.1%.
FGF22 binding: binders of human FGF22 protein, primary screen, FGF22 synaptogenesis inhibitor project, biophysical, thermal shift, single point | Fibroblast growth factor 22 (Homo sapiens), Q9HCT0 | recombinant FGF22 thermal shift, SYPRO orange fluorescence; percent of sucrose octasulfate shift, DMSO zero | activity (Tm shift, normalised), % at 9.99 µM | actives 1.5% (n = 340,000);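 active = mean Tm shift, scaled 0 neutral to 100 positive control, at about 1.3% or above, every replicate too, limit read from the data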
Target sequence (Q9HCT0 whole entry, looked up): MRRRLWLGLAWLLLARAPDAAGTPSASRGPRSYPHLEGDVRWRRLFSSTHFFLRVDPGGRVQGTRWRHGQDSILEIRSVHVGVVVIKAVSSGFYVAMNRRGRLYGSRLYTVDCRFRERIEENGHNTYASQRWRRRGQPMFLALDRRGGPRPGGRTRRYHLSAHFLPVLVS
SIRT5 block: SIRT5 desuccinylase inhibitors, primary screen, biochemical, fluorescence imaging, single point, set 5; NAD-dependent protein deacylase sirtuin-5, mitochondrial (Homo sapiens), Q9NXA8; Purified SirT5, succinyl-peptide AMC, trypsin-coupled fluorescence; inhibition, % at 15 µM; actives 1.1% (n = 330,000); AID 652115, 2013; in the data active = inhibition above about 15%
Target sequence (Q9NXA8 whole entry, looked up): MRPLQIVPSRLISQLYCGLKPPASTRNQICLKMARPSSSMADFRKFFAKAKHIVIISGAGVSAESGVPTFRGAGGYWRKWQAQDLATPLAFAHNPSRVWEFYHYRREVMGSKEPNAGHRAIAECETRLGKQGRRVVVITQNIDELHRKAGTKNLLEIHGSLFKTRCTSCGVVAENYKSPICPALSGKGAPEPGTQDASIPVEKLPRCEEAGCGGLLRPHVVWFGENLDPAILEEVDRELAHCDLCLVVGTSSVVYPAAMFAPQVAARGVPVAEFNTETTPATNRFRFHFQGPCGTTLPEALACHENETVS
ERAP1 inh: human ERAP1 aminopeptidase inhibitors, primary screen, biochemical, single point, plate reader; Endoplasmic reticulum aminopeptidase 1 (Homo sapiens), Q9NZ08; inhibition, % at 10.7 µM; recombinant ERAP1, Leu-AMC fluorescence, 60 min; actives 0.15% (n = 340,000);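 active = mean replicate inhibition of at least 30%, or all replicates individually reaching that 30% level; inactive = mean below 30% and not every replicate reaching it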;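 also: 0% = neutral control wells and 100% = L-leucinethiol positive control wells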
Casp6 inh: human caspase-6 inhibitors, primary screen, biochemical, VEID-R110 fluorescence, single point, set 2. actives 0.53% (n = 350,000). inhibition, % at 12.5 µM. purified caspase-6, Z-VEID-R110 cleavage fluorescence;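 active = mean inhibition across replicates at least about 35%, with every replicate also reaching that limit, limit read from the data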;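 also: 0% = median of neutral control wells and 100% = no fluorescence left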
The depositor's hits bear a star; . = not tested or not shown; ! = not active in a repeat.

SMILES	FGF22 binding	SIRT5 block	ERAP1 inh	Casp6 inh
COC(=O)C1C2OC(C(Br)C2Br)C1C(=O)OC (stereo not given)	44*	.	-3	1
Cc1oc2ccc(O)cc2c1C(=O)c1ccc([N+](=O)[O-])cc1	0	-2	-1	-1
CN1C(=O)c2cc(NC(=O)c3cccc(F)c3)ccc2OC[C@H]2O[C@@H](CC(=O)Nc3ccccc3)CC[C@H]21	0	6	17	-1
COc1ccc(S(=O)(=O)N(C)C[C@@H]2OCCCC[C@H](C)Oc3ccc(NC(=O)Nc4ccc(F)cc4)cc3C(=O)N([C@H](C)CO)C[C@@H]2C)cc1	0	15	0	3
CCC(Sc1nc(-c2cccc(OC)c2)c(C#N)c(=O)[nH]1)C(=O)Nc1nnc(C(C)C)s1 (stereo not given)	2.1*	-5	1	2
COCCNC(=O)CSc1nccn1Cc1ccc2c(c1)OCO2	43*	0	-1	1
O=c1[nH]c2ccc(F)cc2[nH]c1=O	0	-1	2	42*
O=C(c1cccnc1)N1CCN(C/C=C/c2ccccc2)CC1	43*	-2	3	-4
CCN(C[C@H]1N[C@@](Cc2ccccc2)(C(=O)OC)[C@H]2C(=O)N(C)C(=O)[C@@H]12)C(=O)Nc1ccc(C(F)(F)F)cc1	0	28*	2	0
COCC(=O)N(C)C[C@@H]1Oc2ncc(-c3ccccc3F)cc2C(=O)N([C@@H](C)CO)C[C@@H]1C	0	-6	3	-10
CCS(=O)(=O)NCC[C@H]1CC[C@H](NC(=O)C2CCOCC2)[C@H](CO)O1	0	-6	-2	2
Cc1ccc(S(=O)(=O)Nc2ccc3c(c2)CC(=O)N([C@@H](C)CO)C[C@H](C)[C@H](CN(C)CC2CCCCC2)O3)cc1	0	16*	0	6
CCOc1ccc(NC(N)=O)cc1	0	1	0	.
O=C1C2C3C=CC(CC3)C2C(=O)N1c1ccc(Cl)cc1 (stereo not given)	0	-3	0	-1
O=S(=O)(O)c1cc(O)c2ccc(Nc3ccccc3)cc2c1	1	.	40*	95*
N#C[C@H]1[C@H](c2ccc(-c3ccccc3)cc2)[C@H](CO)N1C(=O)Cc1ccccc1	0	15*	3	3
C[C@@H](NC(=O)C[C@@H]1CC[C@H]2[C@@H](COC[C@H](O)CN2C(=O)Nc2cccc(Cl)c2)O1)c1ccccc1	0	2	0	-1
CC(=Nc1ccccc1)C1=C(O)CCCC1=O	0	-7	36*	15
O=C(CCCc1ccccc1)NC1CCSC1=O (stereo not given)	.	4	-2	0
COc1ccc(S(=O)(=O)Nc2ccc3c(c2)CC(=O)N([C@@H](C)CO)C[C@@H](C)[C@@H](CN(C)S(=O)(=O)c2cccs2)O3)cc1	0	12	-3	0
O=C(O)c1c2cc(Br)ccc2nc2[nH]c(=O)[nH]c(=O)c12	43*	.	3	4
COc1cc(C#Cc2c(C=O)n(C)c3ccccc23)cc(OC)c1	0	32*	-1	-3
CCC(=O)N1CC2(C1)[C@H](c1ccc(-c3ccccc3)cc1)[C@H](CO)N2S(C)(=O)=O	0	0	-3	2
Cc1noc(C)c1S(=O)(=O)Nc1ccc2c(c1)C(=O)N([C@H](C)CO)C[C@@H](C)[C@@H](CN(C)C(=O)CCCN(C)C)OCCCC[C@@H](C)O2	0	.	.	.
C/C(=N\Nc1ccc(Cl)c(C(=O)O)c1)c1ccc[nH]1	0	24*	.	1
SMILES	FGF22 binding	SIRT5 block	ERAP1 inh	Casp6 inh
O=C(CSc1nnc(NC(=O)c2ccccc2F)s1)NC1CCCC1	0	0	5	-4
CC(=O)Cc1nsc(NC(=O)c2ccc(Br)o2)n1	0	-5	-1	0
CCCNC(=O)c1ccc(S(N)(=O)=O)cc1	0	0	3	14
CCC(CC)CN1CCC(CN2C(=O)C(=O)NC[C@@H]2[C@@H](C)CC)CC1	0	-3	2	-2
Cc1cc2c(NC(=O)Nc3ccc(C(F)(F)F)cc3)cccc2nn1	0	4	1	54*
COCC(=O)N1[C@H](CO)[C@@H](c2ccccc2)C12CN(C(=O)c1ccccc1)C2	1	0	2	20
NC(=O)C1CCN(C(=O)c2ccc3c(=O)n(Cc4ccco4)c(SCC(=O)c4ccccc4)nc3c2)CC1	44*	-5	3	-3
CO[C@H]1CN(C)C(=O)c2ccc(NC(=O)c3ccccc3)cc2OC[C@@H](C)N(C(C)=O)C[C@@H]1C	0	0	0	2
COc1ccc(CN(C)C[C@H]2Oc3ccc(NS(=O)(=O)c4ccc(Cl)cc4)cc3CC(=O)N([C@@H](C)CO)C[C@@H]2C)cc1	0	27*	-1	-1
O=S(=O)(O)c1cccc2c(N=Nc3ccc(O)c4ncccc34)cccc12	.	34*	15	21
O=C1NN(c2ccccc2)C(=O)/C1=C\c1coc2ccc(O)cc2c1=O	0	2	4	39*
COc1ccc(C=NNc2ccc(S(=O)(=O)Nc3ccccc3C(=O)O)cc2[N+](=O)[O-])c(OC)c1	.	44*	3	0
COc1ccc(C#Cc2ccc3c(c2)[C@@H]2[C@@H](CCN2C(=O)C2CCC2)[C@@H](CO)N3)cc1	.	1	-2	0
C=CCc1cccc2cc(C(=O)Nc3ccccc3C(=O)O)c(=O)oc12	43*	-1	0	9
COC(=O)N/N=C1/C/C(=N\NC(=O)OC)c2ccccc21	0	-4	7	91*
O=C(NCC1CCCO1)C1CCN(C2CCN(C3CCCCCC3)CC2)CC1 (stereo not given)	0	-1	0	-20
CC1=C(C(=O)OCC2CCCO2)C(c2coc3ccc(C)cc3c2=O)C2=C(CCCC2=O)N1 (stereo not given)	64*	-3	-1	-2
O=C(CC1CC1)N1[C@@H](CO)[C@H](c2ccccc2)C12CN(Cc1ccncc1)C2	.	-3	0	0

Screening data as filed in PubChem.
